Measurements from PubChem BioAssay AID540358 (NMMLSC, 2011).
Out of some 1,100 compounds screened, about 260 (24%) were called active. These entries were drawn from the full list. Unmarked numbers belong to inactive results.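 Rule for the calls: active = surface receptor percent response at or below 58%, roughly 3 SD from nonfluorescent compounds; inactive = the rest.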

Each molecule was assayed against Beta-2 adrenergic receptor (Homo sapiens) (UniProt P07550) (assay: agonist-driven loss of surface beta2AR – cell-based, FAP fluorogen, flow cytometry, single point, cherry pick 1, confirmation (AID 540358)). Conditions: Am2.2-beta2AR cells, at 10 µM, active compounds read low.
Chain of Beta-2 adrenergic receptor (Homo sapiens) (P07550 whole entry, looked up): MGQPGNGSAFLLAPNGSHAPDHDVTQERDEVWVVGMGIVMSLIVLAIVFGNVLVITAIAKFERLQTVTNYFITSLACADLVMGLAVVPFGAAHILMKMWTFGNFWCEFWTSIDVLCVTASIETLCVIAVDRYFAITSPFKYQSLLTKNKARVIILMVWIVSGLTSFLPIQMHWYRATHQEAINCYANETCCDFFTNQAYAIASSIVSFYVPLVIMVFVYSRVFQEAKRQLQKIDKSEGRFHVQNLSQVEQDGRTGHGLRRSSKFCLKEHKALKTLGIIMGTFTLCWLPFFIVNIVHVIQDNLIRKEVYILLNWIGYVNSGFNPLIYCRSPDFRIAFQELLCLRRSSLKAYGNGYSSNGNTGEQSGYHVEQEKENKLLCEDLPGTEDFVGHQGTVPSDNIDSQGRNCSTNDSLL

SMILES | percent response (surface receptor)
CC(Cc1ccccc1)NCCC(c1ccccc1)c1ccccc1 (stereo not drawn) | 105%
O=C1NC(=O)C(CCc2ccccn2)(Cc2cccc(Cl)c2Cl)C(=O)N1c1ccc(Br)cc1 (stereo not drawn) | 91.2%
CCC(=O)c1ccc(OCC(=O)N2CCN(CC(=O)Nc3ccc(C)cc3)CC2)cc1 | 10.7% (active)
